Source: article PMC4552634, “A New Set of Chemical Starting Points with Plasmodium falciparum Transmission-Blocking Potential for Antimalarial Drug Discovery” (PLoS ONE, 2015)
Among all 13,000 compounds or so, about 3,200 (25%) showed an effect of 50% or more. The list shows a part of the results.

Each compound was assayed on P. falciparum stage V gametocytes. Settings: 48 h, 5 µM; inhibitor.
Design: BacTiter-Glo ATP luminescence viability of purified stage V gametocytes in 384-well plates, per cent inhibition versus DMSO

Structure (SMILES) | % Inhibition
CCCCNCc1ccc(-c2nc(CN(CCCN3CCN(C)CC3)C(=O)Nc3cccc(Cl)c3)cs2)cc1 [TCMDC-141637] | 88.1%
Clc1cccc(C23N=C(Nc4nc5ccccc5[nH]4)NC2(c2ccccc2)NC(Nc2nc4ccccc4[nH]2)=N3)c1 (stereo not shown) [TCMDC-139089] | 3.895%
O=C(Nc1ccc(C(=O)Oc2cccc3ccccc23)cc1)N[C@@H](Cc1ccc(O)cc1)C(=O)NC1CCN(Cc2ccc(O)cc2)C1 (stereo partly drawn) [TCMDC-135360] | -40.07%
Clc1ccc(-c2nc3ccc(-c4ccc5nc(-c6ccc(Cl)cc6)[nH]c5c4)cc3[nH]2)cc1 [TCMDC-123460] | 1.652%
Cc1cnc(C(=O)Nc2ccc3c(c2)CCCN(Cc2c[nH]c4cnccc24)C3)cn1 [TCMDC-134846] | 9.147%
O=C(NCCCN1CCC(Cc2ccccc2)CC1)c1cc2c(Cl)nc3ccccc3c2s1 [TCMDC-125440] | -22.49%
Cc1cc(F)ccc1-c1nc(NCC(O)CNCCc2ccccc2)nc2c1ccc(=O)n2-c1c(F)cccc1F (stereo not shown) [TCMDC-141784] | 98.89%
O=[N+]([O-])c1cccc(-c2nc3cc(C4=NC5CCCCC5N4)ccc3[nH]2)c1 (stereo not shown) [TCMDC-137221] | 5.96%
Cc1cc(N[C@@H](Cc2ccccc2)C(=O)NCc2cccc(F)c2)nc(NCCc2ccc(F)cc2)n1 [TCMDC-134785] | 98.48%
CON=Cc1ccn(-c2ccc(O)c3c2C[C@H]2C[C@H]4[C@H](N(C)C)C(=O)C(C(N)=O)=C(O)[C@@]4(O)C(=O)C2=C3O)c1 [TCMDC-138646] | 4.088%
CCn1cc2c3c(cc(C(=O)N[C@@H](Cc4ccccc4)[C@H](O)CNC4CCOCC4)cc31)N(C)S(=O)(=O)CC2 [TCMDC-135785] | -5.565%
O=C(NCCN1CCCc2ccccc21)C1CCN(c2nc(-c3ccc(Cl)cc3)no2)CC1 [TCMDC-125165] | 5.616%
Cc1cccc(CC2CC(=O)N(c3ccc([N+](=O)[O-])cc3)C2=O)c1 (stereo not shown) [TCMDC-125732] | -3.627%
COc1ccc2ncc(F)c(CCN3CC[C@@H](CNCc4ccc5c(c4C)OCCO5)C3)c2n1 [TCMDC-136057] | 40.7%
CCCc1ccc(C(=O)N2C(c3nccs3)C(C(N)=O)CC2(CC(C)C)C(=O)O)cc1 (stereo not drawn) [TCMDC-138717] | -10.33%
CCCCNCc1ccc(-c2nc(CN(Cc3ccc(Cl)c(Cl)c3)C(=O)CN(C)C)cs2)cc1 [TCMDC-141703] | 68.39%
COCCN1CCC(NCC(C)(C)c2nc(-c3ccc(Cl)c(O)c3)c(-c3ccncc3)[nH]2)CC1 [TCMDC-140926] | -95.92%

Structure (SMILES) | % Inhibition
COc1cc(C(=O)N2CCOC(CCN3CCC(Cc4ccc(F)cc4)CC3)(c3ccc(Cl)c(Cl)c3)C2)cc(OC)c1OC (stereo not drawn) [TCMDC-135568] | -27.28%
CC(C)(C)C1CCc2nc(N)nc(N)c2C1 (stereo not shown) [TCMDC-137954] | 82.06%
CCCc1ccc(N2C(N)=NC(N)=NC2(C)C)cc1 [TCMDC-137706] | 5.239%
Cc1ccc(F)cc1-c1cc(N2CCCN(C(=O)c3ccc(Br)o3)CC2)ncn1 [TCMDC-125089] | 67.99%
Cc1ccc(F)c(OCC2CCN(c3ncc(C(=O)NC4CC4)cc3Cl)CC2)c1 [TCMDC-134038] | 21.14%
CCc1nc(N)nc(N)c1-c1ccc(C(C)(C)C)cc1 [TCMDC-137367] | 5.64%
CCNc1cc(C(=O)N[C@@H](Cc2ccccc2)[C@H](O)CNC(C)(C)Cc2cccc(Cl)c2)cc(N2CCCCS2(=O)=O)c1 [TCMDC-135309] | 13.84%
Cc1cc2c(cc1C(F)(F)F)N(C(=O)Nc1cccc(C(=O)NC3CCN(Cc4ccccc4)CC3)c1)CC2 [TCMDC-139972] | -14.42%
CCN1CCC(N(Cc2ccc(-c3ccc(C(F)(F)F)cc3)cc2)C(=O)Cn2c(SCc3cccc(F)c3F)cc(=O)c3ccccc32)C1 (stereo not shown) [TCMDC-141301] | 106.2%
Cc1cccc(CNc2nccc3[nH]c4ccccc4c23)c1 [TCMDC-136334] | -2.626%
COCCCNc1sc(S(=O)(=O)c2ccccc2)nc1S(=O)(=O)c1ccc(C)cc1 [TCMDC-125275] | -13.04%
O=C(/C=C/c1ccc(Cl)c(Cl)c1)NCCCCCN1CCCN(C(=O)Nc2ccc(OC(F)F)cc2)CC1 [TCMDC-135756] | -55.78%
Cc1nc(NCc2ccccc2)cc(NCC(O)c2ccc(O)cc2)n1 (stereo not drawn) [TCMDC-135163] | 19.67%
Cc1cc(C2CCN(CCCCNC(=O)c3ccc(-c4ccc(C(F)(F)F)cc4)cc3)CC2)c(C)cc1OCCO [TCMDC-138798] | -10.99%
CCCCOc1c(CCNCCCCNCCc2cc(OC)c3ccccc3c2OCCCC)cc(OC)c2ccccc12 [TCMDC-137848] | 124.7%
CCc1cn(C)c2c(N3CCCC3=O)cc(C(=O)N[C@@H](Cc3ccccc3)[C@H](O)CNC(C)(C)c3cccc(C(F)(F)F)c3)cc12 [TCMDC-135197] | 87.86%
OCC1CCN(Cc2cccc(C#Cc3cc4ncnc(Nc5ccc(OCc6cccc(F)c6)c(Cl)c5)c4s3)n2)CC1 [TCMDC-138841] | 11.44%
